Assay results from the OligoGym collection.

target: KRTAP4-7; assay: pooled miR-30 sensor sort-seq; sequence = guide strand; conditions: shRNA
Also: reference of the scale not given here.

Sequence | sensor-assay potency score (higher = more potent)
TGGTCTGACAGCAGCTGGGGCG | -1.46
TGGTCAGAGCACACGGAGCCAC | -1.43
CAGCAGGTCGTCTCACAGCAGC | -2.76
TAGCAGGTGGTCCTGCAACAGG | -1.7
CAGCTGGACACACAACAGCTGG | -1.96
TGGAGATGCAGCACCTAGGGTG | -0.36
TGACAGAGGACTTGGCCGCAGC | -1.09
TCTGACAGCAGCTGGGGCGGCA | -1.19
AGCTGGACACACAACAGCTGGG | -1.49
CAGGTGGTCTGACAGCAGCTGG | -2.02
TCAGTGACAAAACTGGTCCTGC | 0.367
CTGGACACACAACAGCTGGGGC | -1.77
TAGGGTGGCAGCAGGTCGTCTC | -0.549
TATTGAATGACATCAACCCCAC | -0.0813
TTGCAGCAGCTGGACATACAGC | -1.51

target: KRTAP5-8; assay: as above; conditions: shRNA

Sequence | sensor-assay potency score (higher = more potent)
AGCAGCTAGAGCCACATCCCCC | -1.72
TGAGGAGCAACAGCAGGGCTTA | -1.48
TGCAGGGCTTACAACAGCTGGA | -1.15
TTACAACAGCTGGACTGGGAAC | -1.86
ATGGGCACACAGCAGCTAGAGC | -1.84
